Data taken from PubChem BioAssay (EPA / NIEHS).
Results filed as inconclusive are left out. Activity calls are given as the source filed them. The calls were made as follows, unless noted: active = hit-call score of the fitted dose curve at least 0.9, where 1 is the maximum; inconclusive = response in the unintended direction; inactive = score below 0.9.

Legend:
[1] = read-out: Cytochrome P450 (CYP24A1_1), CYP24A1 (gene 1591); experiment: LTEA_HepaRG_CYP24A1_1: Life Technologies and Expression Analysis (LTEA) Assay for Cytochrome P450 (CYP24A1_1) using HepaRG (AID 2283671; active = hit-call score of the fitted dose curve at least 0.9, where 1 is the maximum; inactive = score below 0.9); conditions: mRNA level, 48 h; actives raise or lower the signal
Method in brief: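 Readout is CYP24A1 transcript level by qRT-PCR, normalized to three housekeeping genes, with gain or loss of signal fitted against 0.5% DMSO. Human HepaRG cells received compound for 48 h at up to 100 uM.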

[2] = read-out: glucuronosyltransferase (UGT1A1), UGT1A1 (gene 54658); experiment: CLD_UGT1A1_6hr: CellzDirect (CLD) Gene Expression Assay for glucuronosyltransferase (UGT1A1) at 6 hours (AID 2283672)
Method in brief: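 UGT1A1 mRNA induction, read by quantitative nuclease protection assay, 6 h after dosing primary human hepatocytes (two donors, 0.2% DMSO vehicle). Gain of signal fitted relative to vehicle.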

[3] = read-out: ABC Transporter (ABCB11), ABCB11 (gene 8647); experiment: CLD_ABCB11_6hr: CellzDirect (CLD) Gene Expression Assay for ABC Transporter (ABCB11) at 6 hours (AID 2283675);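 also: hits raise ABCB11 mRNA level so AC50 marks induction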
Method in brief: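 Read-out was ABCB11 mRNA gain of signal by quantitative nuclease protection assay, relative to 0.2% DMSO vehicle, 6 h post-dose. Cells were primary human hepatocytes from two donors, treated across multiple concentrations; phase-contrast cytotoxicity noted yes/no.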

[4] = read-out: Cytochrome P450 2C19 (Homo sapiens) (UniProt P33261); experiment: CLD_CYP2C19_6hr: CellzDirect (CLD) Gene Expression Assay for xenobiotic metabolism (CYP2C19) at 6 hours (AID 2283678)
Method in brief: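 CYP2C19 transcript induction was quantified by quantitative nuclease protection assay with chemiluminescent read-out, 6 h after dosing. Cells were primary human hepatocytes from two donor preparations, given fresh dosing solutions daily in 0.2% DMSO vehicle. Activity was relative to DMSO.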

[5] = CCTE_Padilla_ZF_144hpf_TERATOSCORE: (Legacy) CCTE's 144 Hour Post-fertilization zebrafish Assay Teratoscore, Padilla Lab (AID 2283679; active = hit-call score of the fitted dose curve at least 0.9, where 1 is the maximum; inactive = score below 0.9;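 as to AC50: zebrafish embryos with chorions exposed by immersion from 6-8 hpf to 5 dpf with daily renewal; teratogenicity score from eye scoring of death hatching and malformations at 144 hpf; higher score means more developmental defects relative to DMSO baseline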)
Method in brief: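 Larvae scored by eye at 144 hpf for death, hatching and malformations after a day in clean Hanks'. Before that, daily-renewed exposure at 80 uM (0.4% DMSO, 26C) from roughly 6-8 hpf through 5 dpf, 4 embryos per chemical.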

[6] = read-out: Glyceraldehyde-3-phosphate dehydrogenase (Homo sapiens) (UniProt P04406); experiment: CLD_GAPDH_6hr: CellzDirect (CLD) Gene Expression Assay for Baseline Control (Glyceraldehyde 3-phosphate dehydrogenase) at 6 hours (AID 2283681);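 also: active means increased signal relative to DMSO vehicle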
Method in brief: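 GAPDH baseline-control readout from qNPA (S1 nuclease digestion, probe hybridization, chemiluminescence) in lysates of cultured human hepatocytes harvested 6 h post-dosing. Chemicals tested at multiple concentrations versus 0.2% DMSO vehicle; microscopy-based cytotoxicity flagged yes/no.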

[7] = read-out: xenobiotic metabolism (CYP1A1), CYP1A1 (gene 1543); experiment: CLD_CYP1A1_24hr: CellzDirect (CLD) Gene Expression Assay for xenobiotic metabolism (CYP1A1) at 24 hours (AID 2283673);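 also: CYP1A1 mRNA level by quantitative nuclease protection with chemiluminescence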
Method in brief: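 Transcript levels were read at 24 h by qNPA chemiluminescence in human liver primary cells. Cells got daily fresh dosing at multiple concentrations (vehicle 0.2% DMSO). Induction fitted upward against DMSO; phase-contrast cytotoxicity annotated.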

[8] = read-out: Cytochrome P450 2B6 (Homo sapiens) (UniProt P20813); experiment: CLD_CYP2B6_6hr: CellzDirect (CLD) Gene Expression Assay for xenobiotic metabolism (CYP2B6) at 6 hours (AID 2283677);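 also: actives raise CYP2B6 transcript above DMSO baseline so AC50 marks an inducer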
Method in brief: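 CYP2B6 transcript levels, read by chemiluminescent qNPA, were fitted for increase versus DMSO baseline; cultured human liver hepatocytes from two donor preparations were harvested 6 h after exposure to test chemicals at multiple concentrations.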

[9] = read-out: Cytochrome P450 3A4 (Homo sapiens) (UniProt P08684); experiment: CLD_CYP3A4_6hr: CellzDirect (CLD) Gene Expression Assay for xenobiotic metabolism (CYP3A4) at 6 hours (AID 2283680)
Method in brief: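 CYP3A4 mRNA induction, 6 h after dosing of cultured primary human hepatocytes from two donors, read by quantitative nuclease protection (qNPA, chemiluminescence). Vehicle 0.2% DMSO as baseline; morphology-based cytotoxicity annotated yes/no.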

[10] = CLD_ACTIN_6hr: CellzDirect (CLD) Gene Expression Assay for Baseline Control (Actin) at 6 hours (AID 2283676);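 also: active means increased actin mRNA relative to DMSO vehicle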
Method in brief: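 Baseline actin transcript level measured by qNPA (S1 nuclease protection, chemiluminescence) in human hepatocyte cultures 6 h after chemical exposure; 0.2% DMSO vehicle as reference, cytotoxicity noted from morphology.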

Chain of Cytochrome P450 2C19 (Homo sapiens) (P33261 whole entry, looked up): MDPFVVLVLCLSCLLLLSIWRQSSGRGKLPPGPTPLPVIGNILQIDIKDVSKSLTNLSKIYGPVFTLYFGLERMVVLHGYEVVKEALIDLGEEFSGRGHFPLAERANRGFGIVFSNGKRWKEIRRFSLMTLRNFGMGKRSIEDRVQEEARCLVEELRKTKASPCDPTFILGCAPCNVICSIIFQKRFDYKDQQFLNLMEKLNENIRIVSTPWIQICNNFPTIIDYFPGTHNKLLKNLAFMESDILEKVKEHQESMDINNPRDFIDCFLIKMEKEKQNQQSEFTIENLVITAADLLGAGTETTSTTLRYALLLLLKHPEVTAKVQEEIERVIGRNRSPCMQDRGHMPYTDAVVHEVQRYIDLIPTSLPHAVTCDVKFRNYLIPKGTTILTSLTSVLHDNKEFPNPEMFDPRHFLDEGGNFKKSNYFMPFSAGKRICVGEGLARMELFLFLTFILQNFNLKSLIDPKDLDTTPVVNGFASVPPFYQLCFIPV
Chain of Glyceraldehyde-3-phosphate dehydrogenase (Homo sapiens) (P04406 whole entry, looked up): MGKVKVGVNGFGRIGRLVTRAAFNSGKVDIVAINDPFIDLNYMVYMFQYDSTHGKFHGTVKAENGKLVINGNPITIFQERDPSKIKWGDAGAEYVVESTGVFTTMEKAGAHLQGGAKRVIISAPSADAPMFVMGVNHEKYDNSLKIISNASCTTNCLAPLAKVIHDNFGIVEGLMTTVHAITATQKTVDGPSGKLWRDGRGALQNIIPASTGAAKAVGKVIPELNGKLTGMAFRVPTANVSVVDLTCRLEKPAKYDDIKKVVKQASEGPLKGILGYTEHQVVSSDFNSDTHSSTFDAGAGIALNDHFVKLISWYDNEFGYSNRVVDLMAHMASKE
Chain of Cytochrome P450 3A4 (Homo sapiens) (P08684 whole entry, looked up): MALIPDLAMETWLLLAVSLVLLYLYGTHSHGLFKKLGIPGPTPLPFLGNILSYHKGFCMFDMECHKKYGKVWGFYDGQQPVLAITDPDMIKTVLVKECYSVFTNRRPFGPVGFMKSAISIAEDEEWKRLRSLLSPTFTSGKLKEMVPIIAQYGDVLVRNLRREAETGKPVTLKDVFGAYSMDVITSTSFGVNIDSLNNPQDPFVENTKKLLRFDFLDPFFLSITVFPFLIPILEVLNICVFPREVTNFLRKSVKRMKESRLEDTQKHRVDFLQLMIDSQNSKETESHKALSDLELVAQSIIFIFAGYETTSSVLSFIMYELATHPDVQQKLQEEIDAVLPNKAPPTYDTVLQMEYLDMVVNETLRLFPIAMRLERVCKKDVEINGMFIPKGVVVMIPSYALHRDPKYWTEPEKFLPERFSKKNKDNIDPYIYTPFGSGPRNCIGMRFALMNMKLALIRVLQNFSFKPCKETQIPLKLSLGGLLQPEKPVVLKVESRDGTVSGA

With `Nc1c(Cl)c(Cl)nc(C(=O)O)c1Cl` the outcome [1] was “inactive”, the outcome [2] was “inactive” and the outcome [3] was “inactive”. The outcome [4] was “inactive”, the outcome [5] was “inactive” and the outcome [6] was “inactive”.
For `CCN(CC)c1nc(C)cc(OP(=S)(OC)OC)n1`, the outcome [2] was “inactive”, the AC50 [7] was 5.14 µM (active) and the AC50 [8] was 1.59 µM (active). The AC50 [5] was 14.8 µM (active).
In the case of `CCC(C)n1c(=O)[nH]c(C)c(Br)c1=O` (stereo unspecified), the outcome [1] is reported as “inactive”, the outcome [2] is reported as “inactive” and the AC50 [7] is reported as 5.45 µM (active). For the same molecule, the outcome [5] was “inactive”.
For `CC(C)=CC1C(C(=O)OCc2coc(Cc3ccccc3)c2)C1(C)C` (stereo unspecified), the outcome [2] was “inactive”, the outcome [3] was “inactive” and the outcome [4] was “inactive”. The AC50 [5] was 1.71 µM (active) and the outcome [9] was “inactive”.
For `CS(=O)(=O)c1cc(C(F)(F)F)ccc1C(=O)c1cnoc1C1CC1`, the outcome [7] was “inactive”, the outcome [3] was “inactive” and the outcome [4] was “inactive”. For the same molecule, the outcome [5] was “inactive” and the outcome [6] was “inactive”.
For `CCNC(=O)NC(=O)C(C#N)=NOC`, the outcome [2] was “inactive”, the outcome [4] was “inactive” and the AC50 [5] was 33.1 µM (active). For the same molecule, the outcome [6] was “inactive”.
In the case of `CSC(=O)c1c(C(F)F)nc(C(F)(F)F)c(C(=O)SC)c1CC(C)C`, the AC50 [7] is reported as 4.78 µM (active), the outcome [3] is reported as “inactive” and the outcome [4] is reported as “inactive”. The AC50 [5] was 9.65 µM (active), the outcome [9] was “inactive” and the outcome [6] was “inactive”.
With `CCOP(=S)(OCC)Oc1nc(Cl)n(C(C)C)n1` the outcome [1] was “inactive”, the outcome [3] was “inactive” and the AC50 [8] was 0.511 µM (active). The AC50 [5] was 57.2 µM (active) and the AC50 [9] was 0.466 µM (active).
In the case of `Cc1cnc(C2=NC(C)(C(C)C)C(=O)N2)c(C(=O)O)c1` (stereo unspecified), the outcome [2] is reported as “inactive”, the outcome [10] is reported as “inactive” and the outcome [5] is reported as “inactive”. For the same molecule, the outcome [9] was “inactive” and the outcome [6] was “inactive”.
For `CC(C)Nc1nc(Cl)nc(NC(C)C)n1`, the outcome [2] was “inactive”, the outcome [5] was “inactive” and the AC50 [9] was 20 µM (active).
In the case of `CCOP(=O)(OCC)Oc1nc(Cl)c(Cl)cc1Cl`, the outcome [7] is reported as “inactive”, the outcome [3] is reported as “inactive” and the outcome [4] is reported as “inactive”. For the same molecule, the AC50 [5] was 0.485 µM (active), the AC50 [9] was 9.77 µM (active) and the outcome [6] was “inactive”.
For `CC(C)C1(C)N=C(c2ncccc2C(=O)O)NC1=O` (stereo unspecified), the outcome [2] was “inactive”, the outcome [4] was “inactive” and the outcome [5] was “inactive”. The outcome [6] was “inactive”.
With `CC(C)N1C(=O)c2ccccc2NS1(=O)=O` the outcome [2] was “inactive”, the outcome [7] was “inactive” and the outcome [3] was “inactive”. The outcome [4] was “inactive”, the outcome [5] was “inactive” and the outcome [6] was “inactive”.
In the case of `CC(C)N1C(=O)N(c2ccccc2)CSC1=NC(C)(C)C`, the outcome [2] is reported as “inactive”, the outcome [3] is reported as “inactive” and the AC50 [5] is reported as 1.48 µM (active). The outcome [9] was “inactive”.
With `O=C(Nc1ccccc1-c1ccc(Cl)cc1)c1cccnc1Cl` the AC50 [7] was 5.36 µM (active), the outcome [3] was “inactive” and the AC50 [8] was 0.504 µM (active). For the same molecule, the outcome [4] was “inactive” and the AC50 [5] was 3.12 µM (active).
With `COP(=S)(OC)SCn1nnc2ccccc2c1=O` the AC50 [2] was 1.73 µM (active), the AC50 [7] was 3.65 µM (active) and the outcome [3] was “inactive”. The AC50 [5] was 15.2 µM (active), the AC50 [9] was 0.975 µM (active) and the outcome [6] was “inactive”.
With `CNC(=O)Oc1cccc2ccccc12` the outcome [2] was “inactive”, the AC50 [7] was 8.24 µM (active) and the outcome [3] was “inactive”. The outcome [10] was “inactive”, the AC50 [8] was 6.15 µM (active) and the AC50 [5] was 60.8 µM (active).
In the case of `CC1(C)CCC(=Cc2ccc(Cl)cc2)C1(O)Cn1cncn1` (stereo unspecified), the AC50 [7] is reported as 4.02 µM (active), the outcome [3] is reported as “inactive” and the AC50 [8] is reported as 1.97 µM (active). For the same molecule, the outcome [4] was “inactive”, the AC50 [5] was 253 µM (active) and the outcome [9] was “inactive”.
In the case of `CC(C)(C)C(=O)C(Oc1ccc(Cl)cc1)n1cncn1` (stereo unspecified), the AC50 [7] is reported as 9.03 µM (active), the outcome [3] is reported as “inactive” and the AC50 [8] is reported as 3.95 µM (active). The outcome [4] was “inactive”, the AC50 [5] was 17.4 µM (active) and the AC50 [9] was 0.434 µM (active). For the same molecule, the outcome [6] was “inactive”.
In the case of `CCOC(=O)C(C)OC(=O)c1cc(Oc2ccc(C(F)(F)F)cc2Cl)ccc1[N+](=O)[O-]` (stereo unspecified), the outcome [2] is reported as “inactive”, the AC50 [7] is reported as 20 µM (active) and the outcome [4] is reported as “inactive”. The AC50 [5] was 0.19 µM (active) and the AC50 [9] was 4.03 µM (active).
In the case of `O=C(O)c1c(Cl)ccc2cc(Cl)cnc12`, the outcome [2] is reported as “inactive”, the outcome [3] is reported as “inactive” and the outcome [4] is reported as “inactive”. The outcome [5] was “inactive”, the outcome [9] was “inactive” and the outcome [6] was “inactive”.
In the case of `O=P(O)(O)CCCl`, the outcome [2] is reported as “inactive”, the outcome [3] is reported as “inactive” and the outcome [5] is reported as “inactive”. The outcome [6] was “inactive”.
In the case of `COCC(C)N(C(=O)CCl)c1c(C)csc1C` (stereo unspecified), the outcome [7] is reported as “inactive”, the outcome [3] is reported as “inactive” and the AC50 [8] is reported as 6.94 µM (active). For the same molecule, the AC50 [5] was 60.8 µM (active), the outcome [9] was “inactive” and the outcome [6] was “inactive”.
With `CN=C=S` the outcome [1] was “inactive”, the outcome [3] was “inactive” and the AC50 [8] was 4.85 µM (active). For the same molecule, the outcome [4] was “inactive”, the AC50 [5] was 2.93 µM (active) and the outcome [6] was “inactive”.
In the case of `N#Cc1c(Cl)cccc1Cl`, the outcome [2] is reported as “inactive”, the outcome [3] is reported as “inactive” and the outcome [10] is reported as “inactive”. The outcome [4] was “inactive”, the outcome [5] was “inactive” and the outcome [9] was “inactive”. The outcome [6] was “inactive”.
For `Clc1nc(Cl)nc(Nc2ccccc2Cl)n1`, the outcome [2] was “inactive”, the outcome [3] was “inactive” and the outcome [8] was “inactive”. For the same molecule, the AC50 [5] was 52 µM (active), the outcome [9] was “inactive” and the outcome [6] was “inactive”.
With `COC(=O)c1c(C(F)F)nc(C(F)(F)F)c(C2=NCCS2)c1CC(C)C` the outcome [2] was “inactive”, the outcome [4] was “inactive” and the AC50 [5] was 51.4 µM (active). For the same molecule, the outcome [9] was “inactive”.
For `COC(=O)NS(=O)(=O)c1ccc(N)cc1`, the AC50 [2] was 20 µM (active), the outcome [3] was “inactive” and the outcome [4] was “inactive”. The outcome [5] was “inactive” and the outcome [9] was “inactive”.
For `CO/N=C(/C1=NOCCO1)c1ccccc1Oc1ncnc(Oc2ccccc2Cl)c1F`, the outcome [7] was “inactive”, the outcome [3] was “inactive” and the AC50 [5] was 0.182 µM (active). The outcome [9] was “inactive” and the outcome [6] was “inactive”.
With `CC(C)Oc1cccc(NC(=O)c2ccccc2C(F)(F)F)c1` the outcome [1] was “inactive”, the outcome [4] was “inactive” and the AC50 [5] was 15.9 µM (active). For the same molecule, the outcome [9] was “inactive” and the outcome [6] was “inactive”.
